Test results: PubChem BioAssay AID1259343 (VanderVen Lab, College of Veterinary Medicine, Cornell …, 2017)
The whole screen tested about 6,200 compounds, of which about 2,900 (47%) were called active. Cut-off read from the data, not from the text of the source: active = inhibition above about 50%; inactive = the rest. The set was probably picked from earlier hits. The list shows a part of the results.

Assay: Mycobacterium tuberculosis growth inhibition, primary screen (AID 1259343)
Conditions: inhibition: at 10 µM, hits give high values; outcome: 10 uM

| Structure (SMILES) | inhibition |
| --- | --- |
| CC(Cc1n[nH]c(=S)o1)c1ccccc1 (centres undefined) | 36.9% (inactive) |
| Fc1c(F)c(F)c(Cn2nnc(-c3ccccc3)n2)c(F)c1F | 26.7% (inactive) |
| COC(=O)c1ccc(C=Cc2ccc3cccc(O)c3n2)cc1 | 63.1% (active) |
| COc1cc(N/N=C(/C)c2cccc(C(F)(F)F)c2)nc(SC)n1 | 41.1% (inactive) |
| Cc1cc(NC(=O)c2cccc(C(F)(F)F)c2)n(-c2nc3c(c(=O)[nH]2)CCC3)n1 | 100% (active) |
| CCCCc1ccc(NC(=O)/C=C/c2cnn(C)c2C)cc1 | 93.3% (active) |
| O=C(O)Cc1cc(-c2ccc3c(c2)OCCO3)on1 | 73.2% (active) |
| Cc1nn(-c2ccccc2)c2[nH]c(=O)c(C#N)c(-c3cccs3)c12 | 64.4% (active) |
| C=CCN(CC(O)COc1ccccc1)CC1CC(c2ccccc2)=NO1 (centres undefined) | 20.8% (inactive) |
| OCC1(Cc2cccc(C(F)(F)F)c2)CCN(c2ccc3ccccc3n2)CC1 | 22.1% (inactive) |
| Cc1cc(Cl)ccc1Oc1ncccc1C#N | 33.1% (inactive) |
| CC(=O)CCc1ccc(OCCCOc2ccc(Cl)c3cccnc23)cc1 | 69.7% (active) |
| CN(N=Cc1sc2ccccc2c1O)c1ccccc1 | -9.99% (inactive) |
| O=C1C(c2ccccc2)C=Nc2c(-c3ccccc3)cnn21 (centres undefined) | -23.2% (inactive) |
| NCc1ccc(Oc2cccc(Cl)c2Cl)cc1 | 62.9% (active) |
| O=C(CSc1ccc2nc(-c3ccccc3)cn2n1)c1ccccc1 | 65.7% (active) |
| CC(C)(C)c1ccc(OCc2ccc(-c3nnco3)cc2)cc1 | 49.7% (inactive) |
| Cc1nc(CSCC(=O)Nc2ccc(C)c(Cl)c2)no1 | 39.4% (inactive) |
| COc1cc(/C=C/CN2CCCC(C(=O)Nc3ccc(-c4ccco4)cc3)C2)ccc1O (centres undefined) | 45.7% (inactive) |
| O=C(CSc1ncc(-c2ccc([N+](=O)[O-])cc2)[nH]1)NC(C(=O)O)(c1ccccc1)c1ccccc1 | -11.4% (inactive) |
| CCN=c1scc(-c2ccc(F)cc2)n1N=Cc1ccc2c(c1)OCCO2 | 4% (inactive) |
| O=S(=O)(Nc1cccc(F)c1)c1cc(Br)ccc1Br | 29.6% (inactive) |

| Structure (SMILES) | inhibition |
| --- | --- |
| O=C(CCc1nc2ccccc2o1)N1CC=C(c2ccccc2)CC1 | 29.9% (inactive) |
| CC(C)(C)c1cc2nc(C(=O)O)cc(-c3ccccc3Cl)n2n1 | 58.8% (active) |
| O=C(O)CCc1nnc(SCc2cccc(Cl)c2)[nH]c1=O | 34.4% (inactive) |
| CCCc1cc(=O)[nH]c(-n2nc(C)cc2NC(=O)CC)n1 | 100% (active) |
| Cc1cc(C)n(C(C)CNS(=O)(=O)c2ccc(Cl)cc2)n1 (centres undefined) | inactive |
| CN=c1scc(C)n1N=Cc1cc(Br)c(O)c(Br)c1 | -24.1% (inactive) |
| O=C(Nc1ccc(C(=O)O)c(O)c1)c1cc(Cl)cc(Cl)c1 | 25.6% (inactive) |
| COc1ccc(CCN(Cc2ccc(C)o2)C(=O)CN(C(=O)c2ccccc2Cl)C2CC2)cc1OC | -5.97% (inactive) |
| Cc1cccc(N2CCN(C(=O)c3cc(COc4ccc(F)c(F)c4)on3)CC2)n1 | 52.2% (active) |
| CC(C)n1ncc2cc(N)cnc21 | 83.8% (active) |
| CC1=Nn2cc(-c3ccccc3)nc2SC1c1ccccc1 (centres undefined) | 20.8% (inactive) |
| c1cncc(-c2nc(NC3CCCCCCC3)c3ccccc3n2)c1 | 39.2% (inactive) |
| Cc1ccccc1-c1cnc(C(O)c2ccc(C(C)(C)C)cc2)[nH]1 (centres undefined) | 49.1% (inactive) |
| CN(Cc1cc(-c2ccncc2)no1)Cc1ccc(Cl)s1 | 54.1% (active) |
| CCn1cnnc1CCNS(=O)(=O)NCc1ccccc1 | -1.72% (inactive) |
| N#CSc1ccc(NS(=O)(=O)c2ccc(Cl)cc2)c(Cl)c1 | 79.8% (active) |
| CCCCCNC(=O)c1sc2[nH]c(=S)[nH]c(=O)c2c1C | 36.1% (inactive) |
| CNC(=O)c1cc(Oc2ccc(NC(=O)Nc3ccc(Cl)c(C(F)(F)F)c3)c(F)c2)ccn1 | 34.8% (inactive) |
| O=C(O)CCC1NCC2CC1CN1CCCCC21 (centres undefined) | 1.66% (inactive) |
| CC(C)(C(=O)Nc1ccc(F)cc1)c1ccc2c(c1)OCCO2 | 57.4% (active) |
| O=C(CCc1ccccc1)N1CCN(c2ccc(O)cc2)CC1 | 78.6% (active) |
| Cc1nn(-c2ccccc2)c(N)c1N=Nc1cccc(Cl)c1 | 56% (active) |

| Structure (SMILES) | inhibition |
| --- | --- |
| O=C(CCc1nnc(CCC2CCCCC2)o1)NCCc1cccnc1 | 41% (inactive) |
| CC(=NNS(=O)(=O)c1cc(C)ccc1C)c1ccc2c(c1)Nc1ccccc1S2 | 57.9% (active) |
| CC1CC1C(=O)Nc1ccccc1N1CCc2ccccc2C1 (centres undefined) | 81.4% (active) |
| CC1(c2ccco2)NC(=S)N(c2ccccc2)N1 (centres undefined) | 76.4% (active) |
| Cc1ccc(C)c(-n2nnnc2SCCCC(=O)c2cccs2)c1 | -43% (inactive) |
| Nc1nc(COc2ccc(Cl)cc2Cl)cs1 | 87.6% (active) |
| C(=Cc1ccccc1)C=NNc1nn[nH]n1 | 86.6% (active) |
| COc1ccccc1OCc1coc(-c2ccc(C)cc2C)n1 | 40.9% (inactive) |
| FC(F)(F)c1ccc(NCc2csc(-c3ccco3)n2)cc1 | 89.6% (active) |
| CC(C)C1(CNC(=O)c2ccc(Br)s2)CC1 | 95.1% (active) |
| CC(C)OCCCNC(=O)Cc1cc(-c2ccc(F)cc2F)on1 | 36.4% (inactive) |
| c1ccc(CCNCCCOc2cccc3ccccc23)cc1 | 58% (active) |
| CC(C)(C)n1cccc(/C=N\NC(N)=S)c1=S | -2.91% (inactive) |
| COC(=O)c1ccc(N2CCN(Cc3nc(Cc4cccc(F)c4)no3)CC2)cc1 | 59.4% (active) |
| Cc1ccc(/C(N)=N\OC(=O)CCc2ccccc2)cc1 | 29.4% (inactive) |
| CC(NC(=O)c1ccc(-c2cccc(Cl)c2)s1)C(C)(C)C (centres undefined) | 50% (active) |
| COc1ccc(N=Cc2cc([N+](=O)[O-])ccc2OC(F)F)cc1 | 79.9% (active) |
| O=C(Nc1nc(-c2ccc(Cl)cc2)cs1)C1CC(=O)N(C2CC2)C1 (centres undefined) | 21.7% (inactive) |
| Oc1ccc(C=Nc2ccc3oc4ccccc4c3c2)c(O)c1O | 95% (active) |
| O=C(Nc1ccc(-c2ccccc2)cc1Cl)C1CC1 | 92.4% (active) |
